Screening results (PubChem BioAssay)
Rows were chosen to be rich in hits. Some 9.2% of all compounds tested hit in one or more screens of this group.
Rab9 promoter act: activates the Rab9 promoter | Huh7 Rab9 promoter-luciferase reporter, luminescence, 24 h | Potency, µM (titrated, usually from 9.22 µM), for the others: top-dose activation, negative = inhibition, actives largely listed as activators | 2.8% of 320,000 active | AID 485297; note: % of control where 0% means no effect; nearly all actives have a fitted effect of over 60% in size
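Huh7 cells stably carrying a Rab9 promoter-luciferase reporter, 1500 cells per well in OP-MEM I with 10% FBS, treated with compound 24 hours at 37C. Luciferase activity read by luminescence after 10 minutes with Amplite reagent.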
ELG1 DNA repair: blocks ELG1-dependent DNA repair in HEK293T cells; HEK293T ELG1-luciferase reporter, luminescence, 16 h; DNA damage induced by 5-fluorouridine; Potency, µM (top dose mostly 46.1 µM), for the others: at the highest dose activity change, negative = inhibition, actives largely listed as inhibitors; AID 504467; 2.3% of 330,000 active; note: % is set by controls: 0 for no effect and ±100 for the full control effect; nearly all actives have a fitted effect of over 55% in size
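Reporter activity after DNA damage by 5-fluorouridine is monitored. Compound-treated cells incubate 16 hr at 37 °C, then ONE-Glo is added for 30 min before luminescence reading.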
NPC1 prom act: NPC1 promoter activation; Huh7 NPC1 promoter luciferase reporter, 24 h; Potency, µM (series often up to 9.22 µM), for the others: top-dose activation, hits mostly activators; 2.4% of 320,000 active; AID 485313; note: % of control where 0% means no effect; nearly all actives have a fitted effect of over 60% in size
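Luciferase expression driven by the NPC1 promoter was measured in stably transfected Huh7 cells after a 24 h compound incubation, using a luciferase reagent and a luminescence read.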
SMN2 splice enh: increases expression of the SMN2 splice variant; HEK293 SMN2-luciferase splicing reporter, luminescence, 30-36 h; Potency, µM (titrated, usually from 46.1 µM), inactives show at the top dose activity change, positive = activation, most hits filed as activators; 2.8% of 210,000 active; note: % of control where 0% means no effect; nearly all actives have a fitted effect of over 55% in size
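qHTS luciferase splicing reporter: luminescence rises when SMN2 exon 7 is included in transfected HEK293 cells. Compound exposure lasted 30-36 h at 37C, with 4.5 mM final sodium butyrate as control, followed by a ONE-Glo read.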
FLuc counter: inhibits or activates purified firefly luciferase, miR-21 counter-screen; 6.9% of 360,000 active; purified FLuc, Km substrates, luminescence inhibition; Potency, µM (titrated, usually from 57.5 µM), without a hit: at the highest dose activity change, negative = inhibition, hits mostly inhibitors; AID 588342;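 note: plate controls were vehicle for no effect and reference inhibitor for full effect; nearly all actives have a fitted effect of over 55% in size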
Target sequence (P08659 whole entry, looked up): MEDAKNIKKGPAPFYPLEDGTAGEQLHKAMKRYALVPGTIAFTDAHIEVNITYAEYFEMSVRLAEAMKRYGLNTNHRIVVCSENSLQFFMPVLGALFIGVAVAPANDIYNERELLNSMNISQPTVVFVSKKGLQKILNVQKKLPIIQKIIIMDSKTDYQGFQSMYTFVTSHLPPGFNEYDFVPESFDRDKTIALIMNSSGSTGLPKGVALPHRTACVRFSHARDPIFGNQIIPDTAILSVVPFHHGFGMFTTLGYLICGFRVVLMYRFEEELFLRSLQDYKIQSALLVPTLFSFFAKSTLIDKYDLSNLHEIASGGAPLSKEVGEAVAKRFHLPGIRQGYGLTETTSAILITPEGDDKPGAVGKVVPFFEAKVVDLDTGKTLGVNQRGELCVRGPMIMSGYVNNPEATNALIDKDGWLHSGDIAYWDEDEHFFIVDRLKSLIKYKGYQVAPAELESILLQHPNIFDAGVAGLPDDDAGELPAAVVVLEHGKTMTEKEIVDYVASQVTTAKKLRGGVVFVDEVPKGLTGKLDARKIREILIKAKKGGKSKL
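Purified P. pyralis luciferase, 10 nM final, with Km-level 10 uM D-luciferin and 10 uM ATP in 50 mM Tris acetate pH 7.5, 10 mM Mg acetate, 0.01% Tween-20, 0.05% BSA; 6-point qHTS titration about 60 µM downward; luminescence read.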
ELG1 genotoxic: induces genotoxicity in HEK293T cells with luciferase-tagged ELG1; HEK293T ELG1-luciferase reporter, luminescence, 16 h; Potency, µM (series often up to 46 µM), without a hit: at the highest dose activity change, positive = activation, usual class: activators; 1.3% of 330,000 active; AID 504466; note: % of control where 0% means no effect; nearly all actives have a fitted effect of over 60% in size
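Step 1: seed 2,000 HEK293T ELG1-luciferase cells per well. Step 2: add compound or DMSO, incubate 16 hr at 37 °C. Step 3: ONE-Glo, 30 min at room temperature, read luminescence.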
* = called active by the depositor; ? = inconclusive; / = not tested or not shown; [ ] = remark or other dose. Calls come from the whole dose curve; as a rule, active = well fitted curve in the direction sought with a large enough effect; inconclusive = small, poorly fitted or top-dose-only effect, or another doubt; inactive = no such curve, though single readings can be large; an effect the other way counts as inactive or inconclusive. Potency is the fitted concentration of half-maximal effect.

SMILES	Rab9 promoter act	ELG1 DNA repair	NPC1 prom act	SMN2 splice enh	FLuc counter	ELG1 genotoxic
CCCCOC(=O)Oc1ccc2c(=O)c(Oc3cccc(C)c3)coc2c1	19.5%	?	9.1%	12.6µM*	-14.9%	25.0%
O=C(O)c1ccccc1NS(=O)(=O)c1cccc(-n2sc3ccccc3c2=O)c1	-0.4%	15.2%	1.4%	/	10.7µM*	-8.4%
COCCN(Cc1ccccc1)C(=O)c1ccc2c(=O)n3c(nc2c1)CCC3	-1.1%	3.6%	-3.8%	/	-1.5%	-0.7%
CCCC(=O)Nc1cc(-c2nc3ncccc3o2)ccc1C	-1.0%	14.1%	1.8%	5.5%	-11.7%	10.6%
C1=Nc2ccccc2CN1c1ccccc1	?	?	?	7.94µM*	15.1µM*	?
CCOC(=O)c1sc2nc(CC(=O)OC)nc(N3CCN(c4ccccn4)CC3)c2c1C	-1.5%	9.2µM*	-7.1%	-11.6%	-2.3%	3.1%
Nc1ccccc1NC(=O)c1ccccc1N	17.1%	25.9%	10.8%	-3.4%	-22.5%	0.7%
Fc1ccc(-c2nnn3c2nc(NCc2ccccc2)c2ccccc23)cc1	-3.7%	0.4%	4.6%	-1.0%	3.7%	0.1%
Cn1cccc1/C=N/NC(=O)c1ccccn1	3.55µM*	?	?	/	13.5µM*	?
O=c1cc(N2CCCC2)c2ccccc2o1	0.8%	1.6%	0.6%	/	-3.6%	1.0%
Cc1ccccc1-c1nnn(Cc2cccc(S(=O)(=O)N3CCOCC3)c2)n1	-2.1%	-23.3%	-1.5%	/	?	-5.8%
Nc1ccc(C(=O)N/N=C/c2c[nH]c3ccccc23)cc1	3.3%	18.7%	5.7%	/	13.5µM*	6.2%
c1ccc(-c2nc3c4ccccc4ccn3c2CN2CCOCC2)cc1	11.9%	?	-2.7%	/	4.78µM*	?
CCOC(=O)CCc1c(C)c2ccc(OCC(=O)N3CCOCC3)c(C)c2oc1=O	5.5%	?	6.0%	/	-2.0%	-3.7%
Cc1cccc(N2CCN(C(=O)CNC(=O)c3cccc([N+](=O)[O-])c3)CC2)c1C	-10.8%	18.3µM*	-3.3%	/	-0.9%	-16.4%
N/C(=N\OC(=O)CC1CCCCC1)c1ccccn1	14.5%	?	19.9%	15.5%	0.601µM*	?
C=COCCNC(=O)Nc1ccc(Cl)c(Cl)c1	?	?	?	27.3%	16.9µM*	-3.0%
CC(=O)c1c(C)[nH]c(C(=O)OCC(=O)Nc2ccc(Cl)cc2[N+](=O)[O-])c1C	-11.6%	3.66µM*	-25.8%	-77.4%	-0.2%	2.6%
CCc1ccccc1NC(=O)Nc1cc(F)ccc1F	-0.1%	-2.9%	-3.6%	-35.4%	?	4.1%
Clc1ccc(-c2c[nH]c3ccccc23)nn1	19.5%	29.7%	5.8%	23.2%	?	4.8%
N#CC1=C(N)N(c2ccc(F)cc2)C2=C(C1c1ccc(O)cc1)S(=O)(=O)CC2 (stereo not given)	1.4%	6.8%	0.1%	-30.8%	21.3µM*	0.9%
COC(=O)c1ccc(-n2nnc(-c3nc(-c4ccccc4Cl)no3)c2C)cc1	/	/	/	/	4.2%	/
COc1cccc(C(=O)Nc2cccc(NC(=O)c3ccccc3Cl)c2)c1	10.4%	-9.6%	-1.3%	/	15.1µM*	-7.9%
CC(=O)c1ccc(NC(=S)NCCCN2CCOCC2)cc1	-0.6%	-5.6%	0.9%	16.6%	4.9%	2.3%
O=C(NCCCO)c1cc2c(cn1)[nH]c1ccccc12	?	?	28.4%	/	16.9µM*	13.5%
CC1CCN(C(=O)CNC(=O)CNS(=O)(=O)c2ccccc2)CC1	2.4%	-5.3%	-4.3%	/	5.3%	-1.2%
